PfHsp40 yeast: rescue of yeast from PfHsp40 toxicity, primary screen, S. cerevisiae, ATP luminescence; S. cerevisiae expressing PfHsp40, growth rescue; growth rescue, % at 12.5 µM; 340,000 compounds, 0.68% hits; AID 504582, 2011; in the data active = growth rescue above about 28%, passing the limit was not always enough; inconclusive = no clear call, values can overlap the other calls;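 note: yeast W303a lacking pdr1 and pdr3 grown in galactose medium; growth measured after three days at 30 °C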
RN4220 kill: growth inhibition of S. aureus RN4220, primary screen, OD600. 330,000 compounds, 0.33% hits. AID 1259311, 2017. 16 h. inhibition, % (test concentration not listed); in the data active = inhibition above about 85%;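 note: plate controls were untreated cells for no effect and reference antibiotic for full effect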
Mtb bLac sens: beta-lactam sensitization of Mtb H37Rv, H37Rv. M. tuberculosis H37Rv growth with meropenem, percent inhibition. 330,000 compounds, 0.27% hits. inhibition, % at 25 µM. AID 434955, 2010; call rule not given here;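 note: growth measured after seven days incubation then overnight dye step; 0% = bacteria only wells and 100% = bacteria with antibiotic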
BH1578 lux ind: inducers of Vibrio cholerae quorum light production without autoinducers, primary screen, BH1578 luxS cqsA deficient, single point; activation, % at 18.7 µM; 350,000 compounds, 0.16% hits; V. cholerae BH1578 lux reporter, luminescence, 6 h; in the data active = activation mostly above about 9.7%, no sharp cut-off; inconclusive = no clear call, values can overlap the other calls; inactive = mostly below about 3.7%
Sa ugtP lethal: growth inhibition of ugtP-null S. aureus, primary screen, RN4220 ugtP deletion, OD600. 16 h. growth inhibition, % (test concentration not listed). 330,000 compounds, 0.54% hits. AID 1259309, 2017; in the data active = growth inhibition above about 68%;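 note: plate controls were untreated wells for no effect and antibiotic for full effect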
Numbers without * were called inactive. An excerpt weighted towards active compounds, which were near 1.2% of everything screened.

O=C(NCc1ccncc1)c1ccccc1Nc1ccc(SC(F)F)cc1 was read as PfHsp40 yeast 474*, RN4220 kill 1, Mtb bLac sens 5, BH1578 lux ind inactive and Sa ugtP lethal -4.
For CCCCN1CC(=O)N2C3c4ccc(OC)cc4OCC3C(c3ccccc3)[C@]2(C)C1=O (stereo partly specified) the results were RN4220 kill 3 and Sa ugtP lethal -2.
`CC(C)(C)c1ccc(OCc2ccc(C(=O)N/N=C/c3ccc(O)c(O)c3)cc2)cc1` gave PfHsp40 yeast 2, Mtb bLac sens 37 and BH1578 lux ind inactive.
For COc1ccc(N2CC(C(=O)NN=Cc3cc([N+](=O)[O-])ccc3O)CC2=O)cc1 (stereo unspecified) the results were RN4220 kill 90* and Sa ugtP lethal 77.
`CC(OC(=O)N1CCN(C(c2ccccc2)c2ccccc2)CC1)C1O[C@@]2(C)CCCC1O2` (stereo partly specified) gave RN4220 kill -4 and Sa ugtP lethal 5.
`CCCCOc1ccc(CSC(CC(=O)O)C(=O)O)cc1` (stereo unspecified) gave PfHsp40 yeast -1, RN4220 kill -13, Mtb bLac sens 4, BH1578 lux ind 1 and Sa ugtP lethal -2.
For COC(=O)Nc1ccc(S(=O)(=O)NCCCCCC(=O)O)cc1 the results were PfHsp40 yeast -1, RN4220 kill 6, Mtb bLac sens 1, BH1578 lux ind inactive and Sa ugtP lethal 4.
Screening CCCCN(C)S(=O)(=O)c1ccc(C(=O)Nc2nnc(-c3cccs3)o2)cc1 returned RN4220 kill 104*, Mtb bLac sens 94 and Sa ugtP lethal 97*.
Screening N/C(Cc1ccc(Cl)cc1Cl)=N\OC(=O)c1ccc(Br)o1 returned PfHsp40 yeast 572*, RN4220 kill 7, Mtb bLac sens 4, BH1578 lux ind inactive and Sa ugtP lethal 4.
Screening CSc1nc2cc(Oc3cccc(Cl)c3Cl)c(Cl)cc2[nH]1 returned PfHsp40 yeast inconclusive, RN4220 kill 100*, Mtb bLac sens 58, BH1578 lux ind inactive and Sa ugtP lethal 97*.
COc1cc2c(cc1OC)/C(=C/C(=O)c1ccc(C)cc1)NCC2 was read as PfHsp40 yeast 1, RN4220 kill 0, Mtb bLac sens 6, BH1578 lux ind -1 and Sa ugtP lethal 4.
For COc1ccc2c(n1)Sc1nc3ccccc3nc1N2 the results were PfHsp40 yeast 336*, RN4220 kill 0, Mtb bLac sens 10, BH1578 lux ind 0 and Sa ugtP lethal 8.
Screening O=C1c2ccccc2NC(c2cccc([N+](=O)[O-])c2)N1O (stereo unspecified) returned PfHsp40 yeast 3, RN4220 kill 7, Mtb bLac sens -7, BH1578 lux ind inactive and Sa ugtP lethal 0.
Screening COc1ccc(-c2nnc(NC(=O)c3ccc(S(=O)(=O)N4COCC4(C)C)cc3)o2)cc1 returned PfHsp40 yeast 0, RN4220 kill 54, Mtb bLac sens 93, BH1578 lux ind -8 and Sa ugtP lethal 49.
Cc1ccc(SCCC(=O)N2CCCC2)cc1 was read as PfHsp40 yeast 42*, RN4220 kill 7, Mtb bLac sens -5, BH1578 lux ind inactive and Sa ugtP lethal 0.
Cc1nnc(SCC2=C(C(=O)O)N3C(=O)[C@@H](NC(=O)Cn4cnnn4)[C@H]3SC2)s1 was read as PfHsp40 yeast -1, RN4220 kill 97*, Mtb bLac sens 3, BH1578 lux ind 5 and Sa ugtP lethal 100*.
Cc1ccc2[nH]c(=O)c(CN(Cc3cccs3)Cc3nnnn3CC3CCCO3)cc2c1 (stereo unspecified) was read as PfHsp40 yeast 105*, RN4220 kill 2, Mtb bLac sens 2, BH1578 lux ind inactive and Sa ugtP lethal -8.
Screening CC(=O)Nc1cccc(NC(=O)CSc2ccc(-c3ccccn3)nn2)c1 returned PfHsp40 yeast 438*, RN4220 kill -5, Mtb bLac sens -4, BH1578 lux ind inactive and Sa ugtP lethal 7.
Cc1occc1C(=O)NN=Cc1ccc[nH]1 was read as RN4220 kill 1 and Sa ugtP lethal 3.
For C/C(=N\N=C(/N)SC1CC(=O)N(c2ccc(Cl)cc2)C1=O)c1cccs1 (stereo unspecified) the results were PfHsp40 yeast 5, Mtb bLac sens 94 and BH1578 lux ind -3.
For O=C(/C=C/c1ccco1)NC(=S)Nc1cc(C(F)(F)F)ccc1N1CCOCC1 the results were PfHsp40 yeast 1, Mtb bLac sens 6 and BH1578 lux ind 0.
Screening Cc1[nH]c(=O)[nH]c(=O)c1C=NNC(=O)C(C)NC(=O)OC(C)(C)C (stereo unspecified) returned RN4220 kill 6 and Sa ugtP lethal 0.
Screening CCC(=O)OC1(C(=O)CCl)C(C)CC2C3CCC4=CC(=O)C=C[C@]4(C)[C@@]3(F)C(O)C[C@@]21C (stereo partly specified) returned RN4220 kill 5 and Sa ugtP lethal 10.
`COc1ccc(CSc2ccc(-c3nc4ccccn4c3NCc3ccccc3)cc2OC)cc1` gave PfHsp40 yeast 4, RN4220 kill 5, Mtb bLac sens -5, BH1578 lux ind inactive and Sa ugtP lethal 4.
Cc1c2ccncc2c(C)c2c1[nH]c1ccccc12 was read as PfHsp40 yeast -1, RN4220 kill 98*, Mtb bLac sens 100, BH1578 lux ind 8 and Sa ugtP lethal 100*.
NC(=NOC(=O)Nc1ccccc1)c1ncc(C(F)(F)F)cc1Cl was read as RN4220 kill 6 and Sa ugtP lethal -3.
`C=CCC1c2cccc(C(=O)O)c2C(=O)N1c1cccc(C)c1` (stereo unspecified) gave PfHsp40 yeast 159*, RN4220 kill 9, Mtb bLac sens 7, BH1578 lux ind inactive and Sa ugtP lethal 5.
For O=C(Oc1c(Cl)cc(Cl)c2cccnc12)c1cccc([N+](=O)[O-])c1 the results were PfHsp40 yeast 0, RN4220 kill 97*, Mtb bLac sens 98, BH1578 lux ind 0 and Sa ugtP lethal 97*.
Screening O=C(NC(=S)NNC(=O)[C@H]1C[C@@H]1c1ccccc1)c1cccc(F)c1 returned PfHsp40 yeast 49*, RN4220 kill 36, Mtb bLac sens 89, BH1578 lux ind 2 and Sa ugtP lethal 14.
For O=C(Nc1ccccc1Cl)C(Cl)=C(Cl)S(=O)c1ccccc1 (stereo unspecified) the results were RN4220 kill 101* and Sa ugtP lethal 100*.
OC(Cn1cncn1)(Cn1cncn1)c1ccc(F)cc1F was read as PfHsp40 yeast 179*, RN4220 kill 5, Mtb bLac sens 1, BH1578 lux ind 0 and Sa ugtP lethal 7.
`CCOc1ncccc1C(=O)N(C)CC(=O)Nc1ccc(C)cc1` gave PfHsp40 yeast -2, RN4220 kill 3, Mtb bLac sens -2, BH1578 lux ind 0 and Sa ugtP lethal 6.
Screening CCN(CC)S(=O)(=O)c1cccc(C(=O)Nc2ccc(Cl)cn2)c1 returned PfHsp40 yeast 56*, RN4220 kill 9, Mtb bLac sens 3 and Sa ugtP lethal 2.
Screening Cc1ccc(S(=O)(=O)N(c2nc(N(C)C)nc(N(C)C)n2)n2cnnc2)cc1 returned PfHsp40 yeast 9, RN4220 kill 94*, Mtb bLac sens 4, BH1578 lux ind 1 and Sa ugtP lethal 98*.

High-throughput results (PubChem BioAssay)
